# Results filed as inconclusive are left out. Active and inactive are the calls of the source. No rule for the calls is given here.
# Test: HepG2 cell cytotoxicity, cytotoxicity control, set 5 (AID 588441)
# Settings: series mostly up to 50 µM; viability: at the top concentration
row,Structure (SMILES),viability
1,CCC(C)NC(=O)CSc1nc2ccccc2c(=O)[nH]1 (stereo not drawn),100% (inactive)
2,CCOC(=O)CSc1ncnc2c1cnn2-c1ccccc1,95.6% (inactive)
3,COC(=O)CSc1ncnc2c1cnn2-c1ccc(C)cc1C,99% (inactive)
4,CC(C)OC(=O)CSc1ncnc2c1cnn2-c1ccccc1,98.7% (inactive)
5,O=C(NCCc1ccc(Cl)cc1)c1ccc(CNc2c(N3CCOCC3)c(=O)c2=O)cc1,99.1% (inactive)
6,COc1ccc(N2CCN(C(=O)c3ccc(CNc4c(N5CCOCC5)c(=O)c4=O)cc3)CC2)cc1,109% (inactive)
7,CC1CC(C)CN(C(=O)C2CCC(CNc3c(N4CCCCC4)c(=O)c3=O)CC2)C1 (stereo not drawn),109% [at 15 µM] (inactive)
8,CCOC(=O)CSc1ncnc2c1cnn2-c1ccc(C)cc1C,97.2% (inactive)

# — PubChem BioAssay AID588441 (Southern Research Specialized Biocontainment Screening …, 2011)
